Assay results reported in the supplement of paper PMC10849652.
Of roughly 8,800 targets only a part is listed; those with a hit were picked by preference. About 0.5% of all pairs of compound and target were hits. A number with no mark means an inactive call.

Columns and labels:
Assay in all cases: log2 fold change, soluble protein after heating vs DMSO (PISA); higher = thermal stabilisation; K562 lysate, 10 uM; active = over 0.2 and 3.5 SD of the protein, either way, in both replicates (recomputed)
[1] = compound: Cc1cn(-c2cc(NC(=O)c3ccc(C)c(Nc4nccc(-c5cccnc5)n4)c3)cc(C(F)(F)F)c2)cn1 [nilotinib]
Method in brief: (§1)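 Following dounce homogenisation of K562 pellets in PBS pH 7.4 with 1 mM MgCl2, crude extract at 1 mg/mL protein was incubated for 30 min with 10 μM compound. Aliquots were then heated for 3 min over 48°C-58°C and pooled, NP-40 was added to 0.5% at 4°C, and soluble protein was recovered as the supernatant at 21,000xg for 90 min. Channel-sum-equalised TMTpro 16plex LC-MS/MS quantified this protein. Each value, from duplicates, is a log-two fold change in thermal stability relative to solvent controls.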

[2] = compound: Cc1nc(Nc2n[nH]c3c2CN(C(=O)N[C@H](CN(C)C)c2ccccc2)C3(C)C)c2sccc2n1
Method in brief: as §1

[3] = compound: Cc1nc(Nc2ncc(C(=O)Nc3c(C)cccc3Cl)s2)cc(N2CCN(CCO)CC2)n1 [dasatinib]
Method in brief: as §1

[4] = compound: Cc1ncc(-c2ccnc(Nc3ccc(S(C)(=O)=O)cc3)n2)n1C(C)C
Method in brief: as §1

[5] = compound: Cn1cc(-c2ccc3c(c2)CCN3C(=O)Cc2cccc(C(F)(F)F)c2)c2c(N)ncnc21
Method in brief: as §1

[6] = compound: Cn1cc(CNCC2CCN(c3ncc(C(=O)NO)cn3)CC2)c2ccccc21 [quisinostat]
Method in brief: as §1

[7] = compound: Cn1cncc1[C@@](N)(c1ccc(Cl)cc1)c1ccc2c(c1)c(-c1cccc(Cl)c1)cc(=O)n2C [tipifarnib]
Method in brief: as §1

[8] = compound: NC(=O)Nc1cc(-c2cccc(F)c2)sc1C(=O)N[C@H]1CCCNC1
Method in brief: as §1

[9] = compound: NC(=O)c1cnc(N[C@@H]2CCCC[C@@H]2N)nc1Nc1cccc(-n2nccn2)c1
Method in brief: as §1

[10] = compound: NC1(c2ccc(-c3nc4ccn5c(=O)[nH]nc5c4cc3-c3ccccc3)cc2)CCC1
Method in brief: as §1

[11] = compound: NCC(=O)Nc1ccc(-n2nc(C(F)(F)F)cc2-c2ccc3c(ccc4ccccc43)c2)cc1
Method in brief: as §1

[12] = compound: O=C(CCCCCCC(=O)Nc1ccccc1)NO [vorinostat]
Method in brief: as §1

[13] = compound: O=C(O)c1ccc2c(c1)nc(Nc1cccc(Cl)c1)c1ccncc12 [silmitasertib]
Method in brief: as §1

[14] = compound: O=C1NC(=O)C(c2cnc3ccccn23)=C1c1cn2c3c(cc(F)cc13)CN(C(=O)N1CCCCC1)CC2
Method in brief: as §1

[15] = compound: c1cn2cc(-c3ccc4cn[nH]c4c3)nc(Nc3ccc(N4CCOCC4)cc3)c2n1 [entospletinib]
Method in brief: as §1

Chain of UniProt P10620 (P10620 whole entry, looked up): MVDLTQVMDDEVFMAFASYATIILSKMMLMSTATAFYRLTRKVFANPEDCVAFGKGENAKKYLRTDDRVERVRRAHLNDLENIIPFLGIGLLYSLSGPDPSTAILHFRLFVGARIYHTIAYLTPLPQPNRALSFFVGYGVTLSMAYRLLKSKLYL
Chain of UniProt Q9NQ29 (Q9NQ29 whole entry, looked up): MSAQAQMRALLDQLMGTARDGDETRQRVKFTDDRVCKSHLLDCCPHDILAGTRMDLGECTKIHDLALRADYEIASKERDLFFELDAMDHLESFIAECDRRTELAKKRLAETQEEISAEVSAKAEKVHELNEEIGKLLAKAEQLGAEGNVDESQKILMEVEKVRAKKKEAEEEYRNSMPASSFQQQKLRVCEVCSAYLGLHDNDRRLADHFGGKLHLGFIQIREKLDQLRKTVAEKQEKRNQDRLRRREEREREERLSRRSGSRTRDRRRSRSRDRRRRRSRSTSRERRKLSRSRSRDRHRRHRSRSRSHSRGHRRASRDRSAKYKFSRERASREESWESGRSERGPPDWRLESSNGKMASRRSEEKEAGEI
Chain of UniProt P27816 (P27816 whole entry, looked up): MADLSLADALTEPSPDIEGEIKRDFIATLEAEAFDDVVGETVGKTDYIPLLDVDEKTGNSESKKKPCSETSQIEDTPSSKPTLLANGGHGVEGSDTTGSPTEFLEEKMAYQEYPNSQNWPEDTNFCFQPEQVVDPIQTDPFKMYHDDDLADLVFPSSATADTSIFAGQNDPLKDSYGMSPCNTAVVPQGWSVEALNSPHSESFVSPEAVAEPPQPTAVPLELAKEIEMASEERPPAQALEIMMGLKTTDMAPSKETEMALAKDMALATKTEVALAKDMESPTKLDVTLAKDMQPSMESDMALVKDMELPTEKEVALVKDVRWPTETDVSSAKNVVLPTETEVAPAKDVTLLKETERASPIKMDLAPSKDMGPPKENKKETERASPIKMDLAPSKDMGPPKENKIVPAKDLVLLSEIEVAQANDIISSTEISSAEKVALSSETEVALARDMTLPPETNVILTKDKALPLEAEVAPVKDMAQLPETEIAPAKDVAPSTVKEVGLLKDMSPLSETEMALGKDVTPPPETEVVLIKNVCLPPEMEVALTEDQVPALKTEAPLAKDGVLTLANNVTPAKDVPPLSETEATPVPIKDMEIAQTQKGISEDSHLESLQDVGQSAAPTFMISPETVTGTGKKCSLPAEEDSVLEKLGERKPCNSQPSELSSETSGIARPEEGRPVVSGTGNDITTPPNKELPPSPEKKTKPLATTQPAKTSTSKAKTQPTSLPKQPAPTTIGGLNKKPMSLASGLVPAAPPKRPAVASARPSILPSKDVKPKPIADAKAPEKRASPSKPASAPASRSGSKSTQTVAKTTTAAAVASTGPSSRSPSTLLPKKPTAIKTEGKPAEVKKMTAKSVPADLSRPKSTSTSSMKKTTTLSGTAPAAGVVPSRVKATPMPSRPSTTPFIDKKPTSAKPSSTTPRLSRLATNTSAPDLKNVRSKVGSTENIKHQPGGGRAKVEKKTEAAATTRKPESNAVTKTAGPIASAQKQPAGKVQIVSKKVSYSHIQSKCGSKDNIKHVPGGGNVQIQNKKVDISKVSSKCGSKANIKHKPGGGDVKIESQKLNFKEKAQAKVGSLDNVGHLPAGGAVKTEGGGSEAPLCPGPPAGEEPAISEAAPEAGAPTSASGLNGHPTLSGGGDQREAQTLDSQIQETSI
Chain of UniProt Q9NZB8 (Q9NZB8 whole entry, looked up): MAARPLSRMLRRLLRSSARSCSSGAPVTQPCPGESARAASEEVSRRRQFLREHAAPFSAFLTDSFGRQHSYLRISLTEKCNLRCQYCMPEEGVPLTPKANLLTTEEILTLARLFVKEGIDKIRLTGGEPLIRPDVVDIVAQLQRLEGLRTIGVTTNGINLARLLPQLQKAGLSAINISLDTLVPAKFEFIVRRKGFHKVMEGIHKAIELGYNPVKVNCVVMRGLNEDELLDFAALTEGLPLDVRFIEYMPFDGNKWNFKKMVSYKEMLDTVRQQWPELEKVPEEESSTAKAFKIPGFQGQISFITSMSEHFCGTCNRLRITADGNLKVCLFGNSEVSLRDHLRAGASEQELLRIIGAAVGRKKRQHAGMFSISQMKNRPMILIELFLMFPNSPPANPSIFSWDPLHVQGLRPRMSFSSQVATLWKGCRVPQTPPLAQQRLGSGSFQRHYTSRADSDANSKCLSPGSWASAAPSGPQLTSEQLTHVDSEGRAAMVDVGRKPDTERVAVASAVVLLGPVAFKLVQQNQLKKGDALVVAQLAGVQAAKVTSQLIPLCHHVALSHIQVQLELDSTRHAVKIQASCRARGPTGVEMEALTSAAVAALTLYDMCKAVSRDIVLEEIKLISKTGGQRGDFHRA
Chain of UniProt Q53G59 (Q53G59 whole entry, looked up): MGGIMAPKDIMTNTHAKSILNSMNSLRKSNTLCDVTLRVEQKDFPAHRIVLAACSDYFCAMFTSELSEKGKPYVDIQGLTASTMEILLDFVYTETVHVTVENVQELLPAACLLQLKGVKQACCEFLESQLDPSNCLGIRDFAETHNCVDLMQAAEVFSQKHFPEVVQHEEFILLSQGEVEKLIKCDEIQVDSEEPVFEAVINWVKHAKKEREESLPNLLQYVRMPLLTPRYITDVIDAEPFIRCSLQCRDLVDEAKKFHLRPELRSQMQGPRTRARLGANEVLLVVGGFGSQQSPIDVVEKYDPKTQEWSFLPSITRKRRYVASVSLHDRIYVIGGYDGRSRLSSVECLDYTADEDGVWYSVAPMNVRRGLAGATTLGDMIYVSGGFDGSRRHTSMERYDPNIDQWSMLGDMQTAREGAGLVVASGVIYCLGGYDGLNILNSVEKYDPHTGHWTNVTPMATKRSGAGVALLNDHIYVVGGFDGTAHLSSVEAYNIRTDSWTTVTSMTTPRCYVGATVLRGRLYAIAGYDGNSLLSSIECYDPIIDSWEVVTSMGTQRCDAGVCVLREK
Chain of UniProt Q13601 (Q13601 whole entry, looked up): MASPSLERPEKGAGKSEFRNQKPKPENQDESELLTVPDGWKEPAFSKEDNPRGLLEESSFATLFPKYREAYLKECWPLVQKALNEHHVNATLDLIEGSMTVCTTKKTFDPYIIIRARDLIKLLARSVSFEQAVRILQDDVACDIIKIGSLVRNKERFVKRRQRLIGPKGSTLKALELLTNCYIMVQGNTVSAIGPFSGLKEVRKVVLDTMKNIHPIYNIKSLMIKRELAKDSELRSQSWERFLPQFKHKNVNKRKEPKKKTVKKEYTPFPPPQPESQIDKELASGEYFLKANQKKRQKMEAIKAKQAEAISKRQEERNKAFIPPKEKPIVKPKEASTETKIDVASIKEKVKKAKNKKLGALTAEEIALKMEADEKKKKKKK
Chain of UniProt Q9H8H3 (Q9H8H3 whole entry, looked up): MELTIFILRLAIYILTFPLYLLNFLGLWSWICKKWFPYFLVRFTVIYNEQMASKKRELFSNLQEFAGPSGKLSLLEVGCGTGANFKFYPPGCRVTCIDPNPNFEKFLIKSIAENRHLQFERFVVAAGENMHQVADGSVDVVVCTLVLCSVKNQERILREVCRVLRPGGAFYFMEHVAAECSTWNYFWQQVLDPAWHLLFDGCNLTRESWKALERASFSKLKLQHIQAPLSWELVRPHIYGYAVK
Chain of UniProt Q96IZ6 (Q96IZ6 whole entry, looked up): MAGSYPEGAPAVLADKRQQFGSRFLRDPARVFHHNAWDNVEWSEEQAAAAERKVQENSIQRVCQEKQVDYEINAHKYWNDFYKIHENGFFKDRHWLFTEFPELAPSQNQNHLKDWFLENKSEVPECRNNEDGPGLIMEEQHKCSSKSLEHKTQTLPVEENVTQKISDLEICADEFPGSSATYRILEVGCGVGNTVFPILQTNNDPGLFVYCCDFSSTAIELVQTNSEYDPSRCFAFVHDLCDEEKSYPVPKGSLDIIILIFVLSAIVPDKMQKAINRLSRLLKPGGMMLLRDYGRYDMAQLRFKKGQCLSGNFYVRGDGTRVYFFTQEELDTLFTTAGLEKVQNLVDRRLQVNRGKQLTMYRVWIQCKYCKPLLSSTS
Chain of UniProt Q14807 (Q14807 whole entry, looked up): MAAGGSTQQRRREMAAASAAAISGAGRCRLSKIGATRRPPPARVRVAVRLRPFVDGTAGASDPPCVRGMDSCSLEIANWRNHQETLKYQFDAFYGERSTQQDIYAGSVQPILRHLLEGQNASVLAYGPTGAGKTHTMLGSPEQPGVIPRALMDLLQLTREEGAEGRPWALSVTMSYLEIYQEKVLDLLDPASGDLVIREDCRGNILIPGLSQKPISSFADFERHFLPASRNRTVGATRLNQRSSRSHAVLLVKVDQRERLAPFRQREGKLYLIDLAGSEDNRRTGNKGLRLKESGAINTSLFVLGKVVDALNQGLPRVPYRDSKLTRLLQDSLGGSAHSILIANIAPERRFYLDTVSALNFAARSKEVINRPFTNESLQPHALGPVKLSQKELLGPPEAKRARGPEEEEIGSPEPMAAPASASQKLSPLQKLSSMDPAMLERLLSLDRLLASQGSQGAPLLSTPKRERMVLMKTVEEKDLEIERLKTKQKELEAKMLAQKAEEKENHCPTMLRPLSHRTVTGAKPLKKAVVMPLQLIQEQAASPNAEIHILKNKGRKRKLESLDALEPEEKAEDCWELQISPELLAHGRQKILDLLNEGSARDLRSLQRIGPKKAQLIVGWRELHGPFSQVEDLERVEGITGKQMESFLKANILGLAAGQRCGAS
Chain of UniProt Q9UI95 (Q9UI95 whole entry, looked up): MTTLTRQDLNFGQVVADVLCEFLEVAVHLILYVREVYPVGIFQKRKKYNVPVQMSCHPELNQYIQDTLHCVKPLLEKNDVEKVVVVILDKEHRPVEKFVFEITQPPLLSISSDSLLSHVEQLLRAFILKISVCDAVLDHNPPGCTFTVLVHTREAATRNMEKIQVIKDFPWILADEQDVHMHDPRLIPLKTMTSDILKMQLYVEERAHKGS

Row | Target | log2 fold change [1] | log2 fold change [2] | log2 fold change [3] | log2 fold change [4] | log2 fold change [5] | log2 fold change [6] | log2 fold change [7] | log2 fold change [8] | log2 fold change [9] | log2 fold change [10] | log2 fold change [11] | log2 fold change [12] | log2 fold change [13] | log2 fold change [14] | log2 fold change [15]
1 | KIF22 (UniProt Q14807) | 0.041 | -0.021 | -0.023 | -0.029 | -0.055 | -0.451 (active) | -0.015 | 0.081 | -0.023 | -0.171 | 0.069 | 0.158 | -0.128 | 0.156 | 0.001
2 | MARK2 (UniProt E9PC69) | 0.019 | 0.034 | -0.03 | 0.012 | -0.047 | 0.031 | -0.019 | -0.065 | 0.002 | -0.183 | 0.026 | -0.167 | 0.486 (active) | 0.006 | 0.153
3 | LUC7L (UniProt Q9NQ29) | -0.027 | -0.113 | -0.032 | -0.047 | 0.023 | 0.22 | 0.033 | -0.207 | -0.014 | 0.032 | 0.003 | 0.136 | -0.126 | -0.016 | -0.019
4 | MRPL15 (UniProt Q9P015) | 0.011 | -0.034 | 0.004 | -0.028 | -0.008 | -0.022 | 0.012 | 0.005 | 0.012 | -0.181 | 0.068 | 0.137 | -0.071 | -0.02 | -0.061
5 | KLHL12 isoform 2 (UniProt Q53G59) | -0.037 | -0.044 | -0.056 | 0.064 | -0.07 | 0.04 | 0.015 | 0.097 | 0.043 | 0.035 | 0.135 | -0.108 | 0.024 | 0.003 | 
6 | MGST1 (UniProt P10620) | 0.033 | -0.002 | -0.012 | -0.017 | 0.014 | -0.029 | 0.02 | 0.085 | -0.007 | -0.012 | -0.013 | 0.037 | -0.013 | 0.031 | -0.01
7 | MAP11 (UniProt Q8WVR3) | -0.088 | 0.002 | 0.002 | 0.021 | -0.058 | -0.026 | -0.063 | 0.037 | -0.014 | -0.007 | -0.017 | -0.488 (active) | -0.015 | 0.056 | -0.131
8 | METTL2A (UniProt Q96IZ6) | -0.012 | 0.022 | 0.044 | -0.014 | 0.03 | -0.042 | 0.01 | 0.057 | -0.029 | 0.005 | 0.033 | -0.28 (active) | -0.005 | 0.058 | -0.003
9 | MAP2K3 isoform 3 (UniProt P46734) | -0.001 | -0.004 | -0.021 | 0.021 | 0.059 | -0.055 | -0.093 | 0.034 | -0.03 | 0.131 | -0.033 | -0.577 (active) | 0.149 | 0.025 | 0.072
10 | LIMK2 isoform 3 (UniProt P53671) | 0.074 | 0.06 | -0.126 | 0.07 | -0.099 | -0.003 | -0.05 | -0.066 | -0.064 | 0.008 | -0.011 | -0.21 | 0.114 | 0.021 | -0.055
11 | KRR1 (UniProt Q13601) | -0.057 | 0.058 | -0.014 | 0.006 | 0.012 | -0.336 (active) | -0.039 | 0.018 | 0.022 | -0.08 | 0.013 | 0.02 | 0.013 | 0.101 | 0.011
12 | KRIT1 (UniProt O00522) | -0.011 | -0.04 | 0.027 | 0.041 | -0.048 | -0.147 | -0.135 | 0.09 | 0.021 | -0.005 | -0.125 | -0.046 | -0.013 | -0.02 | 0.012
13 | MAP4 (UniProt P27816) | -0.002 | -0.001 | 0.013 | 0.016 | -0.036 | -0.001 | 0.012 | -0.034 | -0.011 | -0.003 | 0.017 | 0.092 | -0.023 | 0.016 | 0.005
14 | MAPK6 (UniProt Q16659) | -0.065 | 0.085 | 0.032 | 0.05 | 0.039 | -0.003 | -0.081 | 0.055 | 0.017 | -0.028 | -0.04 | -0.033 | 0.033 | 0.035 | 0.024
15 | METTL7A (UniProt Q9H8H3) | 0.168 | 0.014 | 0.198 | -0.01 | 0.096 | -0.112 | 0.03 | -0.026 | -0.055 | -0.068 | 0.037 | 0.017 | -0.053 | 0.274 | -0.001
16 | LPIN1 isoform 7 (UniProt Q14693) | -0.032 | 0.026 | -0.107 | 0.182 | 0.028 | -0.032 | -0.104 | 0.035 | -0.04 | 0.003 | 0.052 | -0.489 (active) | -0.014 | 0.004 | -0.193
17 | MACO1 (UniProt Q8N5G2) | -0.003 | 0.017 | -0.092 | 0.066 | 0.004 | 0.042 | 0.042 | 0.033 | -0.02 | 0.054 | 0.081 | 0.028 | -0.003 | -0.003 | 0.005
18 | MAD2L2 (UniProt Q9UI95) | 0.031 | -0.029 | -0.064 | 0.006 | -0.035 | -0.231 | -0.015 | 0.064 | 0.117 | -0.065 | 0.075 | -0.348 (active) | -0.006 | -0.02 | 0.017
19 | KPNA2 (UniProt P52292) | -0.051 | -0.002 | -0.041 | 0.018 | 0.039 | -0.01 | -0.023 | 0.026 | 0.039 | -0.05 | -0.014 | -0.376 (active) | 0.018 | 0.009 | 0.019
20 | MOCS1 isoform 8 (UniProt Q9NZB8) | 0.188 | -0.03 | 0.074 | 0.227 | -0.013 | -0.082 | -0.231 | 0.093 | 0.021 | -0.033 | -0.1 | 0.06 | -0.018 | -0.111 | -0.051
21 | LBR (UniProt Q14739) | -0.026 | 0.015 | -0.04 | -0.004 | 0.003 | 0.065 | -0.03 | -0.048 | 0.006 | 0.08 | -0.121 | 0.17 | -0.001 | -0.076 | -0.009
